Measured values from PubChem BioAssay (EPA / NIEHS).
Results filed as inconclusive are left out. Calls of active or inactive are those of the source. How the source made its calls: active means hit-call score of the fitted dose curve at least 0.9, where 1 is the maximum; inconclusive means response in the unintended direction; inactive means score below 0.9.

Assays:
[1] = molecular target: human Protein Tyrosine Phosphatase Non-receptor Type 6 (PTPN6), PTPN6 (gene 5777) (UniProt P29350); assay: NVS_ENZ_hPTPN6: NovaScreen (NVS) Enzymatic Assay for human Protein Tyrosine Phosphatase Non-receptor Type 6 (PTPN6) (AID 2283210)
Method in brief: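 Recombinant human PTPN6 from SF9 cells, enzyme activity followed by fluorescence after mobility-shift separation of substrate and product at 1.33 h. Chemicals first tested at a single 25 uM in duplicate, then confirmed across concentration series; loss of signal relative to DMSO.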

[2] = molecular target: human Rho Associated Coiled-coil Containing Protein Kinase 1 (ROCK1), ROCK1 (gene 6093) (UniProt Q13464); assay: NVS_ENZ_hROCK1: NovaScreen (NVS) Enzymatic Assay for human Rho Associated Coiled-coil Containing Protein Kinase 1 (ROCK1) (AID 2283214)
Method in brief: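 Compounds first run in duplicate at 25 uM against recombinant human ROCK1, then followed in concentration series. Kinase activity was read 1 h post-dosing by fluorescence with mobility-shift separation, as signal loss relative to DMSO.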

[3] = molecular target: human Sirtuin 2 (SIRT2), SIRT2 (gene 22933) (UniProt Q8IXJ6); assay: NVS_ENZ_hSIRT2: NovaScreen (NVS) Enzymatic Assay for human Sirtuin 2 (SIRT2) (AID 2283217)
Chain of human Sirtuin 2 (SIRT2), SIRT2 (gene 22933) (Q8IXJ6 whole entry, looked up): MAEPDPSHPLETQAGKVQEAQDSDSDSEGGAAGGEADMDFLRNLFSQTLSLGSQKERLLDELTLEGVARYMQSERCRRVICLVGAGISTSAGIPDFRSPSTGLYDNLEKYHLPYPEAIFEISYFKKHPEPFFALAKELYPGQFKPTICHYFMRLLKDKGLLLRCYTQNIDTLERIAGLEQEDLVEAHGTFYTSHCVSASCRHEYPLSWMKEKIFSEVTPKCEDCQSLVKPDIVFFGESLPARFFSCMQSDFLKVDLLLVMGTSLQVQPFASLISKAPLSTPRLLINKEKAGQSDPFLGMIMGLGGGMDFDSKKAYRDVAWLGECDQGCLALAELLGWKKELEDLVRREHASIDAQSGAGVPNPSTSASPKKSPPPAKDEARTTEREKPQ
Method in brief: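 Single-point duplicate screen at 25 uM, then concentration-response (max 50 uM) for chemicals passing threshold. Enzyme activity of recombinant human SIRT2 measured after 1 hr by fluorescence with mobility-shift separation of product; DMSO baseline.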

[4] = molecular target: human Sirtuin 3 (SIRT3), SIRT3 (gene 23410) (UniProt Q9NTG7); assay: NVS_ENZ_hSIRT3: NovaScreen (NVS) Enzymatic Assay for human Sirtuin 3 (SIRT3) (AID 2283222)
Method in brief: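 Cell-free enzyme assay with recombinant protein and fluorescent substrate, product separated by electrophoretic mobility shift; read 1 hour after dosing. Screened in duplicate at 25 uM, then singleton concentration-response up to 50 uM; loss of signal versus DMSO.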

[5] = molecular target: sheep Cyclooxygenase-2 (Cox2), PTGS2 (gene 443460) (UniProt P79208); assay: NVS_ENZ_oCOX2: NovaScreen (NVS) Enzymatic Assay for sheep Cyclooxygenase-2 (Cox2) (AID 2283231)
Method in brief: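 Compounds were first run at 25 uM in duplicate against tissue-extracted ovine COX-2; those passing a preset inhibition threshold went to singleton concentration-response testing with a 50 uM maximum. Read-out: absorbance at 0.66 hour.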

[6] = molecular target: human SRC Proto-Oncogene, Non-receptor Tyrosine Kinase (SRC), SRC (gene 6714) (UniProt P12931); assay: NVS_ENZ_hSRC: NovaScreen (NVS) Enzymatic Assay for human SRC Proto-Oncogene, Non-receptor Tyrosine Kinase (SRC) (AID 2283223)
Chain of human SRC Proto-Oncogene, Non-receptor Tyrosine Kinase (SRC), SRC (gene 6714) (P12931 whole entry, looked up): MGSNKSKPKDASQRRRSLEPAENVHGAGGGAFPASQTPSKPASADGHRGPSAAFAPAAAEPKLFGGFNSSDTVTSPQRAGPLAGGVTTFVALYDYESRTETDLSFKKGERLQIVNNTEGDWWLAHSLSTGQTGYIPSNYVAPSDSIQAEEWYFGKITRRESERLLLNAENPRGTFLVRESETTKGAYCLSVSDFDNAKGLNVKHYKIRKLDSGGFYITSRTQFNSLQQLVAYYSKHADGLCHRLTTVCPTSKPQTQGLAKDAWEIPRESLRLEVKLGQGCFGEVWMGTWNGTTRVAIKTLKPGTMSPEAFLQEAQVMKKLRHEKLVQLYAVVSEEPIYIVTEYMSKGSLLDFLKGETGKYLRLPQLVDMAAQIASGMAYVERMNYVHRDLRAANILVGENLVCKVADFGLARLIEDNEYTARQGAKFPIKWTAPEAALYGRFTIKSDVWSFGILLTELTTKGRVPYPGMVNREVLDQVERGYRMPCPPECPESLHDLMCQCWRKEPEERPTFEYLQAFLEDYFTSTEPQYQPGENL
Method in brief: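 Compounds passing 30% inhibition at 25 uM (duplicate) were titrated to a top concentration of 50 uM. Enzyme activity read by fluorescence with mobility-shift substrate/product separation after 1 h; DMSO baseline.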

[7] = molecular target: human Sirtuin 1 (SIRT1), SIRT1 (gene 23411) (UniProt Q96EB6); assay: NVS_ENZ_hSIRT1: NovaScreen (NVS) Enzymatic Assay for human Sirtuin 1 (SIRT1) (AID 2283219)
Method in brief: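 Cell-free recombinant SIRT1 with a fluorescent substrate; substrate and product separated by electrophoretic mobility shift and read by fluorescence intensity, 1 h after dosing. Primary screen at 25 uM in duplicate; hits re-run in concentration-response up to 50 uM, relative to DMSO.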

[8] = molecular target: human Vascular Endothelial Growth Factor Receptor 2 (VEGFR2), KDR (gene 3791) (UniProt P35968); assay: NVS_ENZ_hVEGFR2: NovaScreen (NVS) Enzymatic Assay for human Vascular Endothelial Growth Factor Receptor 2 (VEGFR2) (AID 2283230)
Chain of human Vascular Endothelial Growth Factor Receptor 2 (VEGFR2), KDR (gene 3791) (P35968 whole entry, looked up): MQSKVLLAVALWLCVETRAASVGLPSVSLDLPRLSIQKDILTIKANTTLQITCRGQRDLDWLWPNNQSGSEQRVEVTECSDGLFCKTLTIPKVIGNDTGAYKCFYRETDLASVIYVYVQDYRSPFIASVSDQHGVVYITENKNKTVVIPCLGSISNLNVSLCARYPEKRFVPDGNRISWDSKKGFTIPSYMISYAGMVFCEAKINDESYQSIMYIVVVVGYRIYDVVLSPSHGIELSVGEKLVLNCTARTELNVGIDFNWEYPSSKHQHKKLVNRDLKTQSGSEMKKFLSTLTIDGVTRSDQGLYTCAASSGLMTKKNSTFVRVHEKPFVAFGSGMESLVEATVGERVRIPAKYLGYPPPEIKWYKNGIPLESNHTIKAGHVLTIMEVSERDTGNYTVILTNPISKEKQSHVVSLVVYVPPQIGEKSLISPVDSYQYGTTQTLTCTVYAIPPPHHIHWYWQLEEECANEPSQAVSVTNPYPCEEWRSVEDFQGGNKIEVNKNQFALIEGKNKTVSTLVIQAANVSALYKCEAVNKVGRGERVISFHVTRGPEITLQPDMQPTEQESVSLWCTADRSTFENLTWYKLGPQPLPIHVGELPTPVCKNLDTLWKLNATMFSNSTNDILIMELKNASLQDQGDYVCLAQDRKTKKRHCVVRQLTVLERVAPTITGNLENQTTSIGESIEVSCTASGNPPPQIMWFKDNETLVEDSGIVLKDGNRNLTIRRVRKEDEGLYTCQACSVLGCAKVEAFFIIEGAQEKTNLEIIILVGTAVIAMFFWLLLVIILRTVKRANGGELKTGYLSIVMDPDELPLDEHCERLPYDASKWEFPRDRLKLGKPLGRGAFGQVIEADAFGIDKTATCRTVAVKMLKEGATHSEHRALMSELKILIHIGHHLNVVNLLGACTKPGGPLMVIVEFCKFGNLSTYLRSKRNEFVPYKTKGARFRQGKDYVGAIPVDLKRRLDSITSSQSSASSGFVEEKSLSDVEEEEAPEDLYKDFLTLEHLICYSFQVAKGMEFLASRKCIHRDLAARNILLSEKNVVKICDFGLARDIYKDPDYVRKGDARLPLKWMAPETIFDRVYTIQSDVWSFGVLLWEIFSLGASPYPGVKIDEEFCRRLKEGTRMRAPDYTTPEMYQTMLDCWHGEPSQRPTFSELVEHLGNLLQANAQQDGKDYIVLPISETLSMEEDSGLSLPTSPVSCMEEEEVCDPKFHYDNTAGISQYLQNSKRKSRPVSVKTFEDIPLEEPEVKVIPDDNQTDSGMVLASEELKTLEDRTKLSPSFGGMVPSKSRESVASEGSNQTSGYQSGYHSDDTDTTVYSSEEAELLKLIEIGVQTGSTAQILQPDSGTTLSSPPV
Method in brief: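 Cell-free recombinant VEGFR2 kinase, fluorescent substrate with electrophoretic mobility-shift separation; read 1 h after dosing. Screened at 25 uM in duplicate, hits to concentration-response up to 50 uM; loss-of-signal versus DMSO.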

[9] = molecular target: rat Catechol-O-Methyl Transferase (COMT), Comt (gene 24267) (UniProt P22734); assay: NVS_ENZ_rCOMT: NovaScreen (NVS) Enzymatic Assay for rat Catechol-O-Methyl Transferase (COMT) (AID 2283235)
Chain of rat Catechol-O-Methyl Transferase (COMT), Comt (gene 24267) (P22734 whole entry, looked up): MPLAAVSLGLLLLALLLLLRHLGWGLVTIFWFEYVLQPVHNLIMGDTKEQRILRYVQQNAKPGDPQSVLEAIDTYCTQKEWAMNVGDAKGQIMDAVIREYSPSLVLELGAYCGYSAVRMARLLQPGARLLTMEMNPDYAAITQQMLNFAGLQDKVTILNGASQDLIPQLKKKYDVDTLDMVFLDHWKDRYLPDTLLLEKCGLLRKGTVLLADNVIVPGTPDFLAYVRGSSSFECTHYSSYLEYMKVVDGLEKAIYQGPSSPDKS
Method in brief: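 Rat dorsal striatum extract served as COMT source; product quantified by HPLC/spectrophotometry, read at 0 h after dosing. Primary single-concentration screen at 25 uM, followed by concentration series to a 50 uM maximum.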

[10] = molecular target: rat Constitutive Nitric Oxide Synthase (CNOS), Nos1 (gene 24598) (UniProt P29476); assay: NVS_ENZ_rCNOS: NovaScreen (NVS) Enzymatic Assay for rat Constitutive Nitric Oxide Synthase (CNOS) (AID 2283236)
Chain of rat Constitutive Nitric Oxide Synthase (CNOS), Nos1 (gene 24598) (P29476 whole entry, looked up): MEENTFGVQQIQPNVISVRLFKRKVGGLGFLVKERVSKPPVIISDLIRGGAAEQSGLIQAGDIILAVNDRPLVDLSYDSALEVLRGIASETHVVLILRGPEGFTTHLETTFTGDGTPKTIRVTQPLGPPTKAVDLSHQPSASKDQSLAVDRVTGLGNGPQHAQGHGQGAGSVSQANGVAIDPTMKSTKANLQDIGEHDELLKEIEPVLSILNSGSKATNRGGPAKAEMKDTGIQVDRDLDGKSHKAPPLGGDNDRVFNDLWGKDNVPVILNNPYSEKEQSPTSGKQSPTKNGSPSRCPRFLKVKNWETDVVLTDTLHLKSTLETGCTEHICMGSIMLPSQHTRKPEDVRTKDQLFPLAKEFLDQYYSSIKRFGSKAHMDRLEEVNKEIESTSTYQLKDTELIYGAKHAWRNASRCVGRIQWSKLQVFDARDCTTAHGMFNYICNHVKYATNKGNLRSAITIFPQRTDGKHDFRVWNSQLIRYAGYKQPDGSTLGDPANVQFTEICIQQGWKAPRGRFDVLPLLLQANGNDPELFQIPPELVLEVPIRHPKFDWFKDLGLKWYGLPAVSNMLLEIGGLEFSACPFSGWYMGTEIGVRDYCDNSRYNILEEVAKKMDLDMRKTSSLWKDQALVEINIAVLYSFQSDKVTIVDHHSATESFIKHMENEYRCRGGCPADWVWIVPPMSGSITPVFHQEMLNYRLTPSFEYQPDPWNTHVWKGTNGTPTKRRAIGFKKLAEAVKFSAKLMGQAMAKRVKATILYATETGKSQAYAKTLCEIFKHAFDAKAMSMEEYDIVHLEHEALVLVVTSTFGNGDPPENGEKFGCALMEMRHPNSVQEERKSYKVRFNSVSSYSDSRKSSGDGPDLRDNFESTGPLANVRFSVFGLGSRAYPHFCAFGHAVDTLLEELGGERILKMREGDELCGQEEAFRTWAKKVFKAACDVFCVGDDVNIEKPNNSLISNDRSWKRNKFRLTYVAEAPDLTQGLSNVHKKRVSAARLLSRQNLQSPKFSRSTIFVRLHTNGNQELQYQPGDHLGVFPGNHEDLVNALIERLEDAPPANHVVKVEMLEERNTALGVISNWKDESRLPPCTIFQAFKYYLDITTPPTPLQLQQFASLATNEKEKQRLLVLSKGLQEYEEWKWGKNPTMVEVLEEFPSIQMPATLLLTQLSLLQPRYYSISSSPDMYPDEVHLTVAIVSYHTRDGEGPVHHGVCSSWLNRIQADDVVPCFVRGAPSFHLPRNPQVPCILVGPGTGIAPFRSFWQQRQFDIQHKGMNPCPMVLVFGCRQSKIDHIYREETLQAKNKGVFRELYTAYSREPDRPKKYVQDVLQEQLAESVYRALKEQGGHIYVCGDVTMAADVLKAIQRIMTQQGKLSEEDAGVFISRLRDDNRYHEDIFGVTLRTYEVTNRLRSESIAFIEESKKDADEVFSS
Method in brief: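 Single 25 uM duplicate screen, then concentration series to 50 uM for chemicals meeting threshold. Rat brain membrane-derived CNOS activity detected radiometrically by filtration and scintillation counting, 1 h after compound addition; DMSO as baseline.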

[11] = molecular target: sheep Cyclooxygenase-1 (Cox1), PTGS1 (gene 443551) (UniProt P05979); assay: NVS_ENZ_oCOX1: NovaScreen (NVS) Enzymatic Assay for sheep Cyclooxygenase-1 (Cox1) (AID 2283239);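 further: actives reduce cyclooxygenase activity so potencies are for inhibitors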
Chain of sheep Cyclooxygenase-1 (Cox1), PTGS1 (gene 443551) (P05979 whole entry, looked up): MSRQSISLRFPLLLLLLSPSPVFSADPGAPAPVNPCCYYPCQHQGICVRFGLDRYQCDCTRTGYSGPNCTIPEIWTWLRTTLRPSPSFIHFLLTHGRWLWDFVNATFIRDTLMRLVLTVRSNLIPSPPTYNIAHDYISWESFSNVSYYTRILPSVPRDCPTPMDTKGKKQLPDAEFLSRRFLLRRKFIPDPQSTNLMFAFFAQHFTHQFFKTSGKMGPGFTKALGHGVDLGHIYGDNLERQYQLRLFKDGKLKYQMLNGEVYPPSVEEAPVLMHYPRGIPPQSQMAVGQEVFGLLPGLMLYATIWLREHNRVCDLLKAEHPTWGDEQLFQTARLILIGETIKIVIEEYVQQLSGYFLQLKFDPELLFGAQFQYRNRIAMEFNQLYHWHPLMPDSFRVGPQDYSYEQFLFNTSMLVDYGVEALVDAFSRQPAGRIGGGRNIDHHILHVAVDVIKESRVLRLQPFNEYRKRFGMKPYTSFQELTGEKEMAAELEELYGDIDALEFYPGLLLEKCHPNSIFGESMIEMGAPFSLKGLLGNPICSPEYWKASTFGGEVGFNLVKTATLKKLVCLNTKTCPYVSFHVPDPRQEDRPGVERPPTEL
Method in brief: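 Tested in duplicate at 25 uM, then in concentration series if active, against seminal vesicle extract from sheep. Enzyme activity was measured colorimetrically at 0.66 hour and normalised to DMSO.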

[12] = molecular target: rabbit Imidazoline 2 Central (I2C), CKB (gene 100009085) (UniProt P00567); assay: NVS_ENZ_rabI2C: NovaScreen (NVS) Enzymatic Assay for rabbit Imidazoline 2 Central (I2C) (AID 2283228)
Chain of rabbit Imidazoline 2 Central (I2C), CKB (gene 100009085) (P00567 whole entry, looked up): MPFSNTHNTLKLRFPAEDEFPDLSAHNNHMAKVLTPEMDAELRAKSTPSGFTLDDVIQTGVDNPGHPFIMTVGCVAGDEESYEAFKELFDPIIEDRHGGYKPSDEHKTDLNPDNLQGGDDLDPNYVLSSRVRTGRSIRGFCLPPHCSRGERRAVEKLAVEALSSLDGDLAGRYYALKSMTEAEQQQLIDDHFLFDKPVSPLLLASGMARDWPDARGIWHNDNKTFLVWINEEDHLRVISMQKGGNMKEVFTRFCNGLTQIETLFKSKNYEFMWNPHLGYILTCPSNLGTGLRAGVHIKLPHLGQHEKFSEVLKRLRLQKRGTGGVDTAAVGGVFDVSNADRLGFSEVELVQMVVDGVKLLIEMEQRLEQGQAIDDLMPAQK
Method in brief: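 Rabbit brain membranes, cell-free; readout by filter-based scintillation counting 1.5 hours after dosing, loss of signal vs DMSO. Initial duplicate test at 25 uM, then concentration-response with 50 uM top concentration.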

CCCCCCC(C=O)=Cc1ccccc1
outcome [1]: inactive

O=C(N[C@@H](c1ccccc1)[C@@H]1CCCCN1)c1cccc(C(F)(F)F)c1Cl
outcome [2]: inactive
outcome [3]: inactive
outcome [4]: inactive

COc1ccc(C(=O)Nc2nc3ccccc3c(NCc3ccccc3)c2C#N)cc1
outcome [1]: inactive
AC50 [5]: 13.7 µM (active)

CC(=O)O
outcome [6]: inactive

N[C@@H](Cc1c[nH]c2ccccc12)C(=O)O
outcome [2]: inactive
outcome [7]: inactive

Nc1nc(Cl)nc2c1ncn2[C@H]1C[C@H](O)[C@@H](CO)O1
AC50 [8]: 4.88 µM (active)

O=C1c2c(O)cccc2Cc2cccc(O)c21
AC50 [5]: 6.81 µM (active)
AC50 [9]: 12.1 µM (active)
AC50 [10]: 5.47 µM (active)
AC50 [11]: 3.2 µM (active)

NC1CCCCC1
AC50 [12]: 30.3 µM (active)

C#CC(O)C(CC)CCCC (stereo not given)
outcome [11]: inactive

CCCCCCCCCCCCCCOS(=O)(=O)O
AC50 [6]: 37.1 µM (active)
AC50 [8]: 30.2 µM (active)

CCCCC(CC)COC(=O)CCCCCCCC(=O)OCC(CC)CCCC (stereo not given)
outcome [8]: inactive

Oc1ccccc1O
outcome [5]: inactive
outcome [9]: inactive

CCC(C)N(C)C(=O)c1cc2ccccc2c(-c2ccccc2Cl)n1 (stereo not given)
outcome [10]: inactive

O=NO
outcome [5]: inactive

CCCCCCCCCC[N+](C)(C)[O-]
AC50 [12]: 8.08 µM (active)

COC(=O)[C@H]1[C@H]2C[C@@H]3c4[nH]c5cc(OC)ccc5c4CCN3C[C@H]2C[C@@H](OC(=O)c2cc(OC)c(OC)c(OC)c2)[C@@H]1OC
outcome [12]: inactive
AC50 [11]: 19.5 µM (active)

C/C=C/c1ccc(OC)cc1
outcome [5]: inactive

CSc1ccc(Oc2ccc(S(N)(=O)=O)cc2CN(C)C)cc1C
outcome [11]: inactive

CC(=O)S[C@H](C(=O)N[C@H]1Cc2ccccc2[C@H]2CCC[C@@H](C(=O)O)N2C1=O)C(C)C
outcome [10]: inactive
outcome [11]: inactive

CCc1cc(C2=C(C(=O)O)N(c3ccccc3C(F)(F)F)S(=O)(=O)c3ccccc32)cc2c1OCO2
AC50 [5]: 19.2 µM (active)

NC(=Nc1ccccc1)Nc1ccccc1
outcome [12]: inactive
outcome [8]: inactive
outcome [11]: inactive

CC(=O)OCC(COC(C)=O)OC(C)=O
outcome [9]: inactive

Nc1nc(=S)c2[nH]cnc2[nH]1
AC50 [12]: 20.7 µM (active)
AC50 [11]: 2.25 µM (active)

S=c1[nH]c2ccccc2s1
AC50 [5]: 9.72 µM (active)
AC50 [10]: 10.6 µM (active)
AC50 [11]: 8.91 µM (active)

CCCCc1nc2cccnc2n1Cc1ccc(-c2ccccc2-c2nnn[nH]2)cc1
outcome [6]: inactive

CCc1nc(N)nc(N)c1-c1ccc(Cl)cc1
AC50 [12]: 2.83 µM (active)
outcome [5]: inactive

Cn1cnc2c1c(=O)[nH]c(=O)n2C
outcome [12]: inactive
outcome [11]: inactive
